According to the supplement of paper PMC9337992:
± gives the standard deviation of the averaged measurements.

What follows are molecules tested on MDAMB468 (assay: cell proliferation (confluence) relative to DMSO control; higher = less growth inhibition). Conditions: 5 uM; 6 d.
Protocol: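 Epigenetic chemical probe screen: 15 TNBC cell lines, 500 cells per well in 384-well plates, treated with 5 uM of each of 36 SGC probes for 6 d. Confluency was imaged by IncuCyte ZOOM and normalised to DMSO control wells. Four replicate wells per compound.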
For `O=C(c1ccc(C(=O)N2CCC(N3CCCC3)CC2)c(Nc2ccccc2)c1)N1CCC(N2CCCC2)CC1`, the cell proliferation was 74.9 ± 8.6%. With `O=C(NCC(=O)N1CCCC1)Nc1ccc2cnccc2c1` the cell proliferation was 40.6 ± 15%. In the case of `CCCOc1ccn2c(C(C)=O)cc(-c3ccccc3S(C)(=O)=O)c2c1`, the cell proliferation is reported as 66 ± 5.1%. In the case of `CCCc1cc(C)[nH]c(=O)c1CNC(=O)c1cc(-c2ccnc(N3CCN(C)CC3)c2)cc2c1cnn2C(C)C`, the cell proliferation is reported as 67.7 ± 12%. Molecule `COc1cc(C#N)ccc1S(=O)(=O)Nc1ccc2c(c1)cc(C)c(=O)n2C` has a cell proliferation of 40.4 ± 6.3%. `COc1ccccc1C(=O)Nc1cc2c(cc1N1CCCC1)n(C)c(=O)n2C` gave a cell proliferation of 39.3 ± 3.8%. Molecule `CCN(C(=O)CO)[C@H]1CN(/C(=N\C#N)Nc2cccc(OC(F)F)c2)N=C1c1ccc(Cl)c(Cl)c1` has a cell proliferation of 55.2 ± 6%. For `CC(C)Oc1ccc(-c2c[nH]cc2CN(C)CCN)cc1`, the cell proliferation was 19.3 ± 5.7%. `CCC(=O)N1CCOc2c(cc(-c3ccc(OC)c(OC)c3)cc2OC[C@H]2CCCN(C)C2)C1` was tested, and the cell proliferation was 37.1 ± 9%. Work on `Cn1cc(CCn2cnc(-c3cnn(C)c3)c2-c2ccc(C#N)cc2)cn1` yielded a cell proliferation of 55.5 ± 13%. `CCOC(=O)CCNc1cc(N2CCc3ccccc3CC2)nc(-c2ccccn2)n1` gave a cell proliferation of 9.55 ± 1.9%. For `COc1cc2c(NC3CCN(C(C)C)CC3)nc(C3CCCCC3)nc2cc1OCCCN1CCCC1`, the cell proliferation was 67.2 ± 8%. `CC(C)N(CCCNC(=O)Nc1ccc(C(C)(C)C)cc1)C[C@H]1O[C@@H](n2cc(Br)c3c(N)ncnc32)[C@H](O)[C@@H]1O` gave a cell proliferation of 54.2 ± 14%. In the case of `CCOC(=O)CCNc1cc(N2CCc3ccccc3CC2)nc(-c2cccnc2)n1`, the cell proliferation is reported as 71.9 ± 10%. `COc1ccc(CCc2nc3cc(-c4c(C)noc4C)ccc3n2C[C@H](C)N2CCOCC2)cc1Cl` was tested, and the cell proliferation was 32.8 ± 4%. For `CNCCN1CCC(OCc2ccccc2)CC1`, the cell proliferation was 37.4 ± 6.8%. `COc1c(C)cc(NC(=O)c2nn(Cc3ccc(F)cc3)c3c2CN(C(=O)c2ccc[nH]2)C[C@]3(C)C(N)=O)cc1C` showed a cell proliferation of 35.5 ± 4.7%. Work on `CCn1cc(-c2cccc(C(F)(F)F)c2)c2sc(C(=N)NC3CCS(=O)(=O)CC3)cc2c1=O` yielded a cell proliferation of 29.1 ± 4.8%. With `O=C([C@@H](Cc1cccc(C(F)(F)F)c1)NS(=O)(=O)c1cc(F)c2c(c1)CCNC2)N1CCCC1` the cell proliferation was 50.5 ± 25%. For `COc1cc(-c2cn(C)c(=O)c3cnccc23)c(OC)cc1CN(C)C`, the cell proliferation was 53.6 ± 13%. For `COc1cc2c(cc1OCCCN1CCCC1)N=C(N)C21CCC1`, the cell proliferation was 71.6 ± 11%. Work on `Cc1nnc2c3ccccc3c(N[C@@H](C)[C@H](c3ccccc3)N(C)C)nn12` [L-moses] yielded a cell proliferation of 41 ± 3.8%. For `CCCc1cc(C)[nH]c(=O)c1CNC(=O)c1cc(-c2ccc(N3CCN(C(C)C)CC3)nc2)cc2c1cnn2C(C)C`, the cell proliferation was 13.3 ± 14%. `COc1ccccc1S(=O)(=O)Nc1ccc2c(c1)CN(C)C(=O)N2` gave a cell proliferation of 23.2 ± 2.7%. For `O=C(/C=C/N1C[C@H]2C[C@@H]1CN2c1ccccn1)c1ccccc1O`, the cell proliferation was 75.6 ± 6.1%. In the case of `CCCc1cc(C)n(C)c(=O)c1CN(C)C(=O)c1cc(-c2ccc(N3CCN(C(C)C)CC3)nc2)cc2c1cnn2C(C)C`, the cell proliferation is reported as 70.4 ± 6.3%. Molecule `CC(C)Oc1ccc(-c2c[nH]cc2CN(C)CCO)cc1` has a cell proliferation of 37 ± 7.3%. `Cc1cc(=O)n(C)c2cc(N3C(=O)CC[C@H](NS(=O)(=O)CC(C)C)[C@H]3c3ccc(Cl)cc3)ccc12` showed a cell proliferation of 59.3 ± 2.4%. `O=C(NC[C@H](O)CN1CCc2ccccc2C1)c1ccnc(NC2CCC2)c1` showed a cell proliferation of 32 ± 1.8%. Molecule `CC[C@H](C)n1cc(C)c2c(C(=O)NCc3c(C)cc(C)[nH]c3=O)cc(-c3ccc(N4CCNCC4)nc3)cc21` has a cell proliferation of 15.4 ± 9%. Work on `CN(C)[C@H]1CN(C2CCc3cccc(F)c32)C[C@@H]1c1ccc(N2CCN(S(C)(=O)=O)CC2)cc1` (some centres not stated) yielded a cell proliferation of 62.7 ± 4.4%. `Clc1cc2c(NC3CCCC3)nnc(-c3ccncc3)c2cc1Cl` showed a cell proliferation of 56.9 ± 7.9%.
